From the supplement of paper PMC6555819

System: RXRa homodimer (NR concentration 180 nM)
Assay: PBM binding z-score (relative to random genomic background probes); higher = stronger binding; sequences stand for … in GC…GCGATTGACAGCGTAGAATGAAGG
Outline: (§1)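 Binding buffer was PBS pH 7.4 with 2% milk, 0.02% Triton X-100, 1 mM DTT, 0.2 mg/mL BSA and 0.4 mg/ml salmon testes DNA. In it, ligand-free nuclear receptor dimers were incubated 1 h on custom Agilent 4×180K protein-binding microarrays carrying double-stranded probes. Antibodies against each partner (one per run) detected binding, and z-scores were calculated against random background probes after regression normalization of scanned fluorescence.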

Sequence	PBM binding z-score
TCGAGTAGGTTAGGGGCATTGAGAATGGCGTCGA	0.572
TCGTATAGGTAAACAGGTGAAAGTCCGTAAGTTA	0.637
CTCGAAAGGTCGGATGAGGTGAGTATACGGATAA	2.94
CAAACTAGATCAAGGTCAAAGTCGGTTTGTGCCA	4.18
CATAGCAGGCCAATCTGGGTCACTCAAGGCTTGA	1.09
AGAATGAGGTTATACGAAGATCAGGGAAGAAAGT	2.09
GCTGCTAGGTGAACTGATGGTCAGCTAAAGCTCG	0.333
CGACCTAGGTCAGAACAGGACAGTGAAGGATGAT	2.21
CGAACTAGGTCATAACAGGACAGTGAAGGATGAT	2.37
TCGGGTAGGTTAGTCGGGGCATTCAGCCAACATA	0.0388
CATACATGGTCAGCTAGGCCAGAGTAGGGACGGC	0.103
TCTATTAGTTGAAGGGCAACCAACGAGTCCGTTT	0.529
CAAACTAGGTCACGAAAGGTGAAAGTCGAATGAC	5.25
GCAGACAGGTGACACGCAGGTAACTCAGGGTGGC	0.715
AGAATGAGGTTAAGATCAGGTAAACAGAATACAT	2.81
CCTACTGGGCCAAAGGTCATTGAATCCAATGCTC	6.52
TCGAGTTGGTCAAAGGTCACACACTCGAAATGCG	8.01
TCCTATAGGTAATACAGGTGAAAGTCGGCATCTA	0.757
GATACAGGGTCAGCTAGAGCCCAGAGTATGGAAA	4.08
TCGAGTAGGTTAGGGGCATTTAGAATGGCGTCGA	0.534

Sequence	PBM binding z-score
CGAACTAGGTCAAGGGCAGTGAATCTCCGCACGC	2.35
TAGCCTAGGTCATGAGGGCCAGTATAGTGTCGGC	3.23
CGTCCAAGGTCATAGGAGGGCAGTGAAGACAGAT	5.44
GCTCCTAGGTCAGGTTGGTCAGCTAACGGGTACG	1.47
ATCTAAAGGTCGACGAGGTGAGTATACACCGTTT	4.1
ATATGTAGGTTAGCTGGGGTCATCCAGACTAGGC	5.97
CAAACTAAGTCAAAGGTCAAAGTCGAGCCAACCA	8.46
AATACAGGGTCATCGTAGGCCAGAGAACGCACAG	6.83
TCATATAGGTATATGCTAGGTGAAAGTCCGATCT	0.588
ACTTACGGGCCAACGAGGTTATAGCACGCGTATA	1.01
TCATATAGGTAAATGCTAGGTGAGAGTCCGATCT	0.42
GCGCCTGGGGCATCAGCAGGTTACCATAACTTAA	0.179
TTACCAAGGTGAGCTGAGGGCGTTGATCCAACTC	0.126
ACTATTAGTTGAGACGAGGGCAACCGATAGGTTG	0.75
TTACCAAGGTGAAAGTCGTTGATCCCTCTGTAGA	1.2
CTACCAAGGTGCACAAGGTCGTTGATTACTATTC	1.42
AGAATGAGGTTATACCTAGATCAGGGAAGAAAGT	2.12
CGTCAAAGTTCAACTAAGGTACCGTAAAGCACGC	5.35
TCTCGGAGGACACGAAGGCCAGAGCTTTCCAGAG	0.00493

System: THRa:RXRa (NR concentration 90 nM, RXRa partner concentration 90 nM)
Assay: as above
Outline: as §1

Sequence	PBM binding z-score
TCGAGTAGGTTAGGGGCATTGAGAATGGCGTCGA	0.83
TCGTATAGGTAAACAGGTGAAAGTCCGTAAGTTA	0.794
CTCGAAAGGTCGGATGAGGTGAGTATACGGATAA	5.16
CAAACTAGATCAAGGTCAAAGTCGGTTTGTGCCA	3.88
CATAGCAGGCCAATCTGGGTCACTCAAGGCTTGA	3.69
AGAATGAGGTTATACGAAGATCAGGGAAGAAAGT	2.01
GCTGCTAGGTGAACTGATGGTCAGCTAAAGCTCG	1.03
CGACCTAGGTCAGAACAGGACAGTGAAGGATGAT	3.83
CGAACTAGGTCATAACAGGACAGTGAAGGATGAT	4.04
TCGGGTAGGTTAGTCGGGGCATTCAGCCAACATA	1.57
CATACATGGTCAGCTAGGCCAGAGTAGGGACGGC	-0.289
TCTATTAGTTGAAGGGCAACCAACGAGTCCGTTT	0.101
CAAACTAGGTCACGAAAGGTGAAAGTCGAATGAC	4.82
GCAGACAGGTGACACGCAGGTAACTCAGGGTGGC	0.997
AGAATGAGGTTAAGATCAGGTAAACAGAATACAT	3.55
CCTACTGGGCCAAAGGTCATTGAATCCAATGCTC	3.56
TCGAGTTGGTCAAAGGTCACACACTCGAAATGCG	3.94
TCCTATAGGTAATACAGGTGAAAGTCGGCATCTA	0.883
GATACAGGGTCAGCTAGAGCCCAGAGTATGGAAA	2.43
TCGAGTAGGTTAGGGGCATTTAGAATGGCGTCGA	0.793

Sequence	PBM binding z-score
CGAACTAGGTCAAGGGCAGTGAATCTCCGCACGC	2.98
TAGCCTAGGTCATGAGGGCCAGTATAGTGTCGGC	3.04
CGTCCAAGGTCATAGGAGGGCAGTGAAGACAGAT	4.83
GCTCCTAGGTCAGGTTGGTCAGCTAACGGGTACG	2.27
ATCTAAAGGTCGACGAGGTGAGTATACACCGTTT	3.82
ATATGTAGGTTAGCTGGGGTCATCCAGACTAGGC	5.2
CAAACTAAGTCAAAGGTCAAAGTCGAGCCAACCA	3.74
AATACAGGGTCATCGTAGGCCAGAGAACGCACAG	4.95
TCATATAGGTATATGCTAGGTGAAAGTCCGATCT	1.23
ACTTACGGGCCAACGAGGTTATAGCACGCGTATA	1.76
TCATATAGGTAAATGCTAGGTGAGAGTCCGATCT	0.935
GCGCCTGGGGCATCAGCAGGTTACCATAACTTAA	0.955
TTACCAAGGTGAGCTGAGGGCGTTGATCCAACTC	3.36
ACTATTAGTTGAGACGAGGGCAACCGATAGGTTG	2.7
TTACCAAGGTGAAAGTCGTTGATCCCTCTGTAGA	2
CTACCAAGGTGCACAAGGTCGTTGATTACTATTC	2.14
AGAATGAGGTTATACCTAGATCAGGGAAGAAAGT	2.05
CGTCAAAGTTCAACTAAGGTACCGTAAAGCACGC	4.81
TCTCGGAGGACACGAAGGCCAGAGCTTTCCAGAG	1.43
